FMDV inh: High Throughput Screening for Foot and Mouth Disease Virus Antivirals; FMDV antiviral cell-based qHTS; Potency, µM (series often up to 57.9 µM), for inactives: at the highest dose activity change, negative = inhibition, most hits filed as inhibitors; 1.2% of 410,000 active; AID 1159524, 2015; calls by dose curve; tested in HEK293T cells; note: read-out not given here; potency is the fitted concentration of half-maximal effect; nearly all actives have a fitted effect of over 45% in size
HCMV antiviral: qHTS Assay for inhibitors of the human cytomegalovirus (HCMV) | HFF cells, HCMV-luciferase reporter, 72 h; stronger effect = lower value | activity change, negative = inhibition, % at 57.5 µM | 4.5% of 410,000 active | AID 1259415, 2018; in the data active = activity change below about -60%; inconclusive = no clear call, values can overlap the other calls; inactive = above about -39%
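Two compound doses tested in HFFs infected with HCMV-luciferase, MOI 1 PFU/cell, 72 h at 37C. Lysate luminescence read with OneGlo; data normalized against buffer-only and 10uM Salinomycin inhibitor controls.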
Lassa entry inh: qHTS for Inhibitors of binding or entry into cells for Lassa Virus; Lassa virus pseudotype entry inhibition, cell reporter; Potency, µM (doses to about 37.9 µM), for the others: at the top dose activity change, negative = inhibition, usual class: inhibitors; 1.2% of 300,000 active; AID 540256, 2011; calls by dose curve; tested in HEK293 cells; note: potency is the fitted concentration of half-maximal effect; nearly all actives have a fitted effect of over 50% in size
HCV inh: qHTS Assay for Inhibitors of Hepatitis C Virus (HCV). Huh7.5.1 HCVcc-Cre infection, luciferase reporter, 44 h. Potency, µM (series often up to 41.8 µM), without a hit: top-dose activity change, negative = inhibition, hits mostly inhibitors. 3.4% of 340,000 active; active = well fitted inhibition curve with a large enough effect; inconclusive = small, poorly fitted or top-dose-only effect, or another doubt; inactive = no such curve, though single readings can be large or run the other way; note: potency is the fitted concentration of half-maximal effect
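Cells seeded at 1,000/well and cultured 4 h, then compounds added followed by HCVcc-Cre virus (~0.5 moi). After 44 h further culture, luciferase substrate was added, plates held 15 min at room temperature, and luminescence read for 15 sec.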
MARV entry inh: qHTS for inhibitors of binding or entry into cells for Marburg Virus | Marburg virus pseudotyped entry inhibition, cell reporter | Potency, µM (doses to about 37.8 µM), for the others: top-dose activity change, negative = inhibition, most hits filed as inhibitors | 1.8% of 300,000 active | AID 540276, 2011; calls by dose curve; tested in HEK293 cells; note: potency is the fitted concentration of half-maximal effect
An asterisk follows results filed as active; ? = inconclusive; nt = not tested or not shown; ! = a repeat was not active; [ ] = dose if it differs, or a comment. A selection: hits, their analogues and other compounds. The true share with any hit is near 7.9%. % is set by controls: 0 for no effect and ±100 for the full control effect.

SMILES	FMDV inh	HCMV antiviral	Lassa entry inh	HCV inh	MARV entry inh
O=C(N/N=C/c1c(-c2ccccc2)[nH]c2ccccc12)c1cccnc1	6.4%	86.9	nt	10µM*	nt
COc1cc(/C=C2/NC(=O)N(CC(=O)Nc3cccc(C)c3)C2=O)ccc1OCC(N)=O	-11.0%	-22.2	-29.7%	10µM*	-1.9%[14.2 µM]
O=C(c1ccc(OC2CCN(CCc3ccccc3)CC2)cc1)N1CCCC1	15.7%	-63.4*	-24.5%	nt	?
CCCC(=O)N1CCN(c2ccc(NC(=O)c3ccc([N+](=O)[O-])o3)cc2)CC1	-20.5%	-96.2*	?	?	?
Cc1ccc(C[n+]2ccccc2)cc1	-21.4%	-2.3	nt	4.47µM*	nt
Cc1cccc(/C(N)=N/OC(=O)c2cccc3ccccc23)c1	nt	172.5	nt	nt	nt
CCC(=NCCC(c1ccccc1)c1ccccc1)c1c(O)n(C)c(=O)n(C)c1=O	?	-10.7	?	0.0%	?
CC(=O)c1sc(NC(=O)CCS(=O)(=O)c2ccc(F)cc2)nc1C	37.1%	-22.6	nt	nt	nt
COC(=O)[C@@H]1CC(=O)N[C@@H]1c1ccc(OC(C)C)c(OC)c1	nt	-16.8	nt	nt	nt
Cc1ccc(NC(=O)N(Cc2ccc3c(c2)OCO3)C2CCN(Cc3ccccc3)CC2)cc1C	-15.9%	-21.2	?	nt	nt
COc1cccc(NCc2cc(=O)oc3cc(C)c(C(C)C)cc23)c1	-3.2%	-26.4	nt	10µM*	nt
CCc1nc2cc(C(=O)NC3CCS(=O)(=O)C3)cc(NC(=O)c3ccccc3OC)c2n1C (stereo not drawn)	-11.1%	nt	nt	nt	nt
O=C(NCCN1CCOCC1)c1ccc(/C=C2\Sc3ccccc3N(Cc3ccccc3F)C2=O)cc1	?	-34.9	nt	?	nt
COc1cc(OC)cc(C(=O)N[C@H](C(=O)NC2=NCCS2)C(C)C)c1	-10.4%	-3.9	-2.0%	?	7.8%
O=C(Nc1ccc(F)cc1)C1CC(=O)n2cnnc2N1 (stereo not drawn)	10.7%	-30.7	9.5%[46.1 µM]	13.9%	-2.8%[46.1 µM]
COc1ccc(C)cc1NC(=O)CSc1ccc(-c2ccco2)nn1	-28.4%	?	4.0%	10µM*	-21.9%
Cc1ccccc1-c1cc2c(c(OC3CCOC3)c1)OCCN(C(=O)Cn1cccn1)C2 (stereo not drawn)	2.2%	nt	nt	nt	nt
CCCCNS(=O)(=O)c1ccc(NC(=O)C(Sc2ccccc2)c2ccccc2)cc1 (stereo not drawn)	0.0%	-68.5*	9.2µM*	?	?
CN1C(=O)C(C(Nc2ccccc2)c2ccccc2)c2ccccc21 (stereo not drawn)	nt	-4.1	nt	nt	nt
CC(C)c1ccc(CN2CCC3(CCC(CNC(=O)c4ccn(C)n4)O3)CC2)cc1 (stereo not drawn)	-12.0%	nt	nt	nt	nt
COc1ccc(/C=C/c2onc(C)c2S(=O)(=O)N2CCC(C(=O)N3CCCCCC3)CC2)cc1	-20.5%	-69.0*	?	?	?
O=C1NCCc2c1[nH]c1c(Cl)ccc(Cl)c21	-26.5%	-33.9	12.5%	11.2µM*	9.0%
CN1CCc2ccccc2Cc2[nH]c3ccccc3c2CC1	-20.2%	1.6	-6.6%	-17.2%	11.2µM*!
COc1cc(OC)cc(C(=O)N[C@H](C(=O)NCc2ccc(F)cc2)C(C)C)c1	-3.7%	9.2	-19.7%[46.1 µM]	-13.5%	?
CN(C)S(=O)(=O)c1cccc(CSCc2cccc(S(=O)(=O)N(C)C)c2)c1	?	-92.0*	?	2.24µM*	?
SMILES	FMDV inh	HCMV antiviral	Lassa entry inh	HCV inh	MARV entry inh
Cc1ccc(S(=O)(=O)N(CCCO)CC(O)CON=C2c3ccccc3-c3ccccc32)cc1 (stereo not drawn)	35.5µM*	31.0	?	10µM*	?
CC(=O)Nc1ccc2c(c1)Cc1cc(N3C(=O)C=CC3=O)ccc1-2	-26.6%	-65.9*	?	-15.2%	?
CCC(=O)N1CCc2cc(S(=O)(=O)NCCC(=O)N3CCN(c4ccccc4)CC3)ccc21	7.2%	-17.7	nt	2.8%	nt
O=C(/C=C\c1ccc2c(c1)OCO2)NC1CC(=O)N(c2ccc(Cl)cc2)C1 (stereo not drawn)	-15.0%	?	6.0%[46.1 µM]	nt	nt
O=C(OCc1ccccc1)c1ccc(NCc2cc(O)ccc2O)cc1	10µM*	-86.8*	2.51µM*	5.01µM*	?
CCOC(=O)N1CCN(C(=O)COc2cc(=O)n(CC)c3ccccc23)CC1	19.8%	164.4	6.7%	3.5%	16.9%
CCCC/C(C)=C/[C@@H](NP(=O)(c1ccccc1)c1ccccc1)c1ccccc1	-11.3%	-23.5	?	2.82µM*	?
CCOc1ccc(CCNC(=O)c2ccc(CS(=O)Cc3ccc(Cl)cc3)o2)cc1OCC (stereo not drawn)	-11.3%	-30.2	nt	2.51µM*	nt
CCc1cccc(NC(=O)C(Cc2ccccc2)NS(=O)(=O)c2ccc3c(c2)oc(=O)n3C)c1 (stereo not drawn)	10.5%	-1.7	-6.9%[46.1 µM]	nt	3.3%[46.1 µM]
Fc1ccc(-[n+]2nc(Nc3ccccc3)sc2-c2c(Cl)cccc2Cl)cc1	?	?	nt	10µM*	nt
CCN1C(=NCc2ccco2)N[C@@H](c2ccccc2)[C@H](C(=O)OC)[C@H]1C	nt	nt	nt	nt	12.8%[14.2 µM]
CCCCCc1ccc(OCCCC[n+]2ccc(C)cc2)c(CCCCC)c1	?	-100.2*	4.47µM*	6.31µM*	?
CSCCC(NC(=O)c1ccco1)C(=O)NCc1ccc2c(c1)OCO2 (stereo not drawn)	-9.8%	-2.2	-7.9%	3.3%	22.9%
CCC(=O)OCC(=O)N=c1sccn1Cc1ccccc1Cl	-4.4%	-24.9	5.5%	-17.6%	25.2%
Cn1nc(-c2ccc(OCC(=O)Nc3cccnc3)cc2)c2ccccc2c1=O	35.5µM*	97.5	-4.2%	?	-12.7%
Cc1cc(Nc2ccc(C)c(C)c2)c2ccccc2n1	-23.4%	-63.3*	-3.4%[46.1 µM]	?	3.16µM*
CN1CCN(CCCNC(=O)c2ccc(/C=C3\Sc4ccccc4N(Cc4ccccc4F)C3=O)cc2)CC1	2.1%	-63.4*	nt	10µM*	nt
Cc1nn(-c2ccccc2)c(Cl)c1C(=O)N1CCN(c2ncnc3c2cnn3-c2ccccc2)CC1	6.31µM*	-105.4*	12.6µM*	2.24µM*	12.6µM*
Cc1ccc(-c2c(C)n3c4c(=O)n(C)c(=O)n(C)c4nc3n2CCCO)cc1	11.2µM*	-73.1*	8.91µM*	nt	?
Cc1ccc2sc(N(CCCN(C)C)C(=O)c3nc4ccccc4s3)nc2c1C	-20.1%	-8.1	?	?	?
c1ccc2c(N3CCCCCC3)nc(CN3CCCCC3c3nccs3)nc2c1 (stereo not drawn)	-13.1%	nt	nt	nt	nt
OC(CCN1CCC2CCC(C2)C1)c1ccc(Br)cc1 (stereo not drawn)	?	0.0	?	31.6µM*	-4.6%
COc1ccc(-c2csc(NC(=O)CN3C(=O)C4CCCCC4C3=O)n2)c(OC)c1 (stereo not drawn)	?	-10.3	-26.2%	11.2µM*	2.5%
Cc1ccc(Cn2c(SCCN3CCCCC3)nc3c2c(=O)n(C)c(=O)n3C)cc1	0.0%	-100.0*	?	12.6µM*	?
CCOC(=O)N1C/C(=C\c2ccccc2)C(=O)/C(=C/c2ccccc2)C1	20µM*	-101.3*	nt	7.8%	nt
C=CCN(c1ccccc1)S(=O)(=O)c1cccc(C(=O)Nc2nc3ccccc3[nH]2)c1	22.4µM*	-8.1	-24.5%	-25.9%	?

High-throughput results: PubChem, National Center for Advancing Translational Sciences (NCATS)
